Source: PubChem BioAssay (Columbia University Molecular Screening Center)
Shown is part of a subset that was picked to be rich in hits.
VCAM1 pot: potentiators of TNFa-induced VCAM1 expression, primary screen, imaging, HUVEC, TNFa stimulus, immunofluorescence; hit rate 0.19% among 93,000; HUVEC TNFa-stimulated VCAM-1 immunofluorescence, high-content imaging; scaled per plate to unstimulated/TNFa-only wells; activation, % at 2 µM; AID 808, 2007;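 active = activation above the screen mean plus 3 SD, with well images confirming the hit on visual review, cut at about 28% in these data, passing the limit was not always enough; inconclusive = activation above that limit but images do not confirm it; inactive = activation not above that limit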;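 also: signal is the number of cytoplasmic VCAM-1 stained grains per positive cell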
VCAM1 pot confirm: potentiators of TNFa-induced VCAM1 expression, confirmation, imaging, HUVEC, triplicate retest. shares compounds with VCAM1 pot. HUVEC TNFa-stimulated VCAM-1 immunofluorescence imaging. activation, % at 2 µM. 230 tested, under 10 active. AID 1034, 2008;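 active = activation above 30% in triplicate retests at 2 µM, then confirmed by visual review of the well images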
Of the large screens only hits and unclear results are named; the others gave an inactive call (follow-up assays come after a bar, where shown).

NC(=O)c1ccccc1OCCOCCOCCOc1ccccc1C(N)=O	none
NC(=O)c1ccccc1N=Cc1ccccn1	VCAM1 pot 40 | VCAM1 pot confirm inactive
CCOC(=O)C(O)(CC(=O)c1ccc(OC)cc1)C(F)(F)F (stereo unspecified)	none
Nc1nnc(SCCOc2ccc(Br)cc2)s1	none
CCCC1=C(C(=O)OCC)C(c2c(C)nn(-c3ccccc3)c2Cl)C(C#N)=C(N)O1 (stereo unspecified)	VCAM1 pot 44 | VCAM1 pot confirm inactive
O=C1Nc2ccc(F)cc2C12SCCS2	none
CC(=O)OCc1nc2sc3c(c2c(=O)[nH]1)CCCC3	none
COc1cccc(CN2CCN(c3ncccn3)CC2)c1	none
N#Cc1ccc(-n2c(-c3ccccc3)nnc2-c2ccccc2)cc1C#N	VCAM1 pot 52 | VCAM1 pot confirm inactive
CC(=O)Nc1c(C(=O)N2CCCCCC2)cnn1-c1ccccc1Cl	none
C=CCNc1nc(Nc2ccc(OC)cc2)nc(OCC)n1	none
COc1ccc(-c2cc(O)cc(O)c2)cc1	none
CC(C)(C)C(=O)NC(NC(=S)Nc1sc2c(c1C#N)CCCC2)C(Cl)(Cl)Cl (stereo unspecified)	none
Cc1ccc(S(=O)(=O)CCc2nc3ccccc3s2)cc1C	none
O=c1oc(-c2cccs2)nc2sc3c(c12)CCCCC3	VCAM1 pot 37
O=C(Cc1ccc(Cl)cc1)Nc1ccc(N2CCN(C(=O)c3ccco3)CC2)c(Cl)c1	none
CC1(C)Cc2ccccc2C(=NCCCCCC(=O)O)N1	none
CCOc1ccc2sc(NS(=O)(=O)c3ccc(OC)c(OC)c3)nc2c1	VCAM1 pot 61 | VCAM1 pot confirm inactive
Cn1nc(C(F)(F)F)c(C(=O)Nc2ccc(F)cc2F)c1Sc1ccc(C(F)(F)F)cc1	none
Cc1onc(-c2ccccc2Cl)c1C(=O)Nc1sc2c(c1C(N)=O)CCC(C)C2 (stereo unspecified)	none
CCN1C(=O)/C(=C/c2cn(C)nc2C)SC1=S	VCAM1 pot 53 | VCAM1 pot confirm inactive
CCCc1nn(-c2ccccc2)c2c1C(c1cccs1)C(C#N)=C(N)O2 (stereo unspecified)	none
CCC(CC)C(=O)NCCc1ccc(S(N)(=O)=O)cc1	none
COC(=O)C(NC(=O)c1ccc(C)cc1)(Nc1cccc(C)n1)C(F)(F)F (stereo unspecified)	none
O=C(NCc1ccccc1)c1ccc(C(=O)N(C2CCCCC2)C2CCCCC2)cc1	none
C=CCn1c(SC(C)C(=O)NC2(C#N)CCCCC2)nnc1-c1ccc(OC)cc1 (stereo unspecified)	none
Clc1ccc(COc2ccccn2)cc1Cl	none
CC(C)CC(=O)NCc1ccc(F)cc1	none
CCn1c(SCc2nc(-c3cccs3)no2)nnc1-c1c[nH]c2ccccc12	none
C/C(=N\NC(=O)Cc1cccn1C)c1ccc2ccccc2c1	VCAM1 pot inconclusive | VCAM1 pot confirm inactive
COc1ccc(-c2c3c(nc4sc5c(Cl)nc(C)nc5c24)CCC3)cc1	none
CCOC(=O)C1C(=O)NC(N2CCCCC2)=NC1c1ccco1 (stereo unspecified)	none
C#CCOC(=O)c1ccccc1C(=O)O	none
CCOC(=O)COc1ccc(S(=O)(=O)NCCC2=CCCCC2)cc1	VCAM1 pot 48 | VCAM1 pot confirm inactive
CCN(C(=O)CSc1nc2ccccc2n1CCc1ccccc1)C1CCS(=O)(=O)C1 (stereo unspecified)	none
COc1ccc(C2/C(=C(\O)c3cccc(OC)c3)C(=O)C(=O)N2c2ccccn2)cc1 (stereo unspecified)	none
Cc1nccn1CC(O)COc1ccccc1 (stereo unspecified)	none
N#Cc1cnn(-c2ccccc2)c1N	none
CCc1ccc(N/C(SCc2ccccc2C)=C(/C#N)C(=O)NCc2ccco2)cc1	none
CCOC(=O)Cc1csc(NC(=O)CSc2nnnn2-c2ccc(C)cc2C)n1	none
CCC1=NC(c2ccccc2Cl)N(O)C1(C)C (stereo unspecified)	none
CCOC(=O)C1=C(C)NC(C)=C(C(=O)OCC)C1C(=O)OC1CCOC1=O (stereo unspecified)	none
CCOC(=O)Cn1c(C)nc2ccccc21	none
CCN(C(=O)c1cccc(F)c1)c1ccccc1C	none
CN(C)S(=O)(=O)c1cccc(NC(=O)Cn2cnc3ccccc3c2=O)c1	none
O=C(O)c1cn(C2CC2)c2cc(N3CCOCC3)c(F)cc2c1=O	none
CC1=C([N+](=O)[O-])C(c2cccc(Br)c2)C2=C(N1)c1ccccc1C2=O (stereo unspecified)	none
CCOC(=O)c1ccc(-n2c(=S)sc3c(=O)[nH]c(C)nc32)cc1	none
CCNc1nc(NCC)nc(N2CC(=O)N(CC(=O)OCC)C2=N)n1	none
CCOC(=O)Cc1csc(NC(=O)CSc2nc(N)c3c(C)c(C)sc3n2)n1	VCAM1 pot 33 | VCAM1 pot confirm inactive
CCCCCCNC(=O)CC(c1ccccc1)c1cc(Br)ccc1O (stereo unspecified)	none
COC(=O)c1cc(NC(=O)CCc2c(C)nc3ncnn3c2C)cc(C(=O)OC)c1	none
